Laboratory results reported in PubChem BioAssay AID1159580 (chemical genetic matrix, 2015).
Several values for one entry are separate records, joined by “and”; a condition that tells them apart may be missing. Equal values may be shown once. Screen size: about 5,500 compounds; about 2,000 (36%) were called active. Another 18% or so got no clear call; they are omitted. No stated cut-off is given here; in the data, active means normalized growth mostly below about 0.91 (no sharp cut-off); inconclusive means no clear call, values can overlap the other calls; inactive means mostly above about 0.92. This is one part of the list.

Assay: chemical genetic growth profiling, strain panel (AID 1159580);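 further: tested at 20 µM; growth read once vehicle control cultures reached saturation at 30 °C; 1 = growth at the plate median or of vehicle wells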
Conditions: S. cerevisiae deletion strains, growth OD

Measured: normalized growth

COc1c2ccoc2cc2oc(C)cc(=O)c12
inactive: locus YAL021C, strain ccr4, stronger effect = lower value 1 | locus YAL026C, strain drs2, stronger effect = lower value 0.999 | locus YAL030W, strain snc1, stronger effect = lower value 0.987 | locus YBL061C, strain skt5, stronger effect = lower value 1 | locus YBR009C, strain hhf1, stronger effect = lower value 0.993 | locus YBR021W, strain FUR4, stronger effect = lower value 0.997 | locus YBR023C, strain chs3, stronger effect = lower value 0.991 | locus YBR171W, strain sec66, stronger effect = lower value 0.987 | locus YBR229C, strain ROT2, stronger effect = lower value 0.948 | locus YBR231C, strain swc5, stronger effect = lower value 0.99 | locus YBR279W, strain paf1, stronger effect = lower value 0.995 | locus YCL011C, strain gbp2, stronger effect = lower value 0.985 | locus YCL016C, strain dcc1, stronger effect = lower value 0.979 | locus YCL029C, strain bik1, stronger effect = lower value 0.98 | locus YCL069W, strain vba3, stronger effect = lower value 1.01 | locus YCR088W, strain abp1, stronger effect = lower value 0.99 | locus YDL005C, strain med2, stronger effect = lower value 1 | locus YDL035C, strain GPR1, stronger effect = lower value 0.972 | locus YDL040C, strain nat1, stronger effect = lower value 1 | locus YDL074C, strain BRE1, stronger effect = lower value 0.981 | locus YDL101C, strain DUN1, stronger effect = lower value 0.96 | locus YDL134C, strain PPH21, stronger effect = lower value 0.964 | locus YDL185W, strain tfp1, stronger effect = lower value 0.971 | locus YDL192W, strain arf1, stronger effect = lower value 0.945 | locus YDR001C, strain nth1, stronger effect = lower value 0.997 | locus YDR069C, strain doa4, stronger effect = lower value 1 | locus YDR101C, strain arx1, stronger effect = lower value 1.02 | locus YDR137W, strain rgp1, stronger effect = lower value 1 | locus YDR159W, strain sac3, stronger effect = lower value 1.02 | locus YDR162C, strain NBP2, stronger effect = lower value 0.905 | locus YDR195W, strain ref2 1.03 | locus YDR297W, strain sur2, stronger effect = lower value 1 | locus YDR318W, strain mcm21, stronger effect = lower value 0.945 | locus YDR334W, strain swr1, stronger effect = lower value 1 | locus YDR335W, strain msn5, stronger effect = lower value 1 | locus YDR388W, stronger effect = lower value 0.996 | locus YDR392W, strain spt3, stronger effect = lower value 0.961 | locus YDR502C, strain sam2, stronger effect = lower value 0.966 | locus YEL003W, strain gim4, stronger effect = lower value 1 | locus YEL037C, strain rad23, stronger effect = lower value 1 | locus YEL061C, strain CIN8 (second series), stronger effect = lower value 0.997 | locus YEL061C, strain CIN8, stronger effect = lower value 0.975 | locus YER015W, strain faa2, stronger effect = lower value 0.997 | locus YER016W, strain bim1, stronger effect = lower value 0.996 | locus YER110C, stronger effect = lower value 0.972 | locus YER111C, strain swi4, stronger effect = lower value 0.985 | locus YER155C, strain BEM2 (second series), stronger effect = lower value 0.999 | locus YER155C, strain BEM2, stronger effect = lower value 1 | locus YER167W, strain BCK2, stronger effect = lower value 0.98 | locus YFR010W, strain ubp6, stronger effect = lower value 0.985 | locus YGL078C, strain dbp3, stronger effect = lower value 0.999 | locus YGL086W, strain mad1, stronger effect = lower value 1.05 | locus YGL167C, strain pmr1, stronger effect = lower value 0.997 | locus YGL173C, strain kem1, stronger effect = lower value 0.984 | locus YGL227W, strain vid30, stronger effect = lower value 0.986 | locus YGL240W, strain doc1, stronger effect = lower value 1.01 | locus YGL248W, strain PDE1, stronger effect = lower value 0.928 | locus YGL253W, strain hxk2, stronger effect = lower value 0.988 | locus YGR078C, strain PAC10, stronger effect = lower value 0.922 | locus YGR135W, strain pre9, stronger effect = lower value 0.914 | locus YGR252W, strain gcn5, stronger effect = lower value 0.912 | locus YHR013C, strain ard1, stronger effect = lower value 0.993 | locus YHR027C, strain rpn1, stronger effect = lower value 0.995 | locus YHR030C, strain SLT2, stronger effect = lower value 0.987 and 1.04 | locus YHR079C, strain IRE1 (second series), stronger effect = lower value 1 | locus YHR079C, strain IRE1, stronger effect = lower value 1.04 | locus YHR094C, strain hxt1, stronger effect = lower value 0.978 | locus YHR129C, strain ARP1, stronger effect = lower value 0.981 | locus YHR142W, strain chs7, stronger effect = lower value 0.971 | locus YHR200W, strain rpn10, stronger effect = lower value 0.953 | locus YIL066C, strain RNR3, stronger effect = lower value 0.971 | locus YIL073C, strain SPO22, stronger effect = lower value 0.936 | locus YIL125W, strain kgd1, stronger effect = lower value 1 | locus YIR030C, strain dcg1, stronger effect = lower value 0.995 | locus YJL092W, strain hpr5, stronger effect = lower value 0.993 | locus YJL095W, strain BCK1 (second series), stronger effect = lower value 0.999 | locus YJL095W, strain BCK1, stronger effect = lower value 0.884 and 1.03 | locus YJL115W, strain asf1, stronger effect = lower value 1.01 | locus YJL129C, strain trk1, stronger effect = lower value 1.01 | locus YJL134W, strain LCB3, stronger effect = lower value 0.985 | locus YJL154C, strain vps35, stronger effect = lower value 1.01 | locus YJL164C, strain tpk1, stronger effect = lower value 0.989 | locus YJL166W, strain qcr8, stronger effect = lower value 0.984 | locus YJL168C, strain set2, stronger effect = lower value 1 | locus YJL187C, strain SWE1 (second series), stronger effect = lower value 0.947 | locus YJR043C, strain POL32, stronger effect = lower value 0.97 | locus YJR066W, strain TOR1, stronger effect = lower value 0.993 | locus YJR075W, strain HOC1, stronger effect = lower value 0.955
